Consider 21 compounds from PubChem BioAssay (NCI).

SMILES strings stand for the structures. This is part of a sample that, as a whole, favours compounds with a hit. Of some 79,000 tested, about 15% had one in any assay. Unmarked numbers belong to inactive results. The source made the active and inactive calls. Cut-off read from the data, not from the text of the source: active = growth inhibition above about 70%; inactive = the rest.

Experiment [1] is described as follows: NCI Yeast Anticancer Drug Screen. Data for the rad50 strain (AID 155).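 Note: 0% = growth of vehicle-only cultures of the same strain.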 The note with it: S. cerevisiae rad50 strain growth inhibition; at 50.0 µM; stronger effect = higher value. Put shortly:
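Readout: growth inhibition relative to vehicle-treated cultures. Compound exposure was carried out in a genetically defined yeast strain deficient in DNA damage repair.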

The nature of experiment [2]: NCI Yeast Anticancer Drug Screen. Data for the mec2-1 strain (AID 157). The conditions noted are these: S. cerevisiae mec2-1 strain, at 50.0 µM, stronger effect = higher value. Put shortly: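 Growth inhibition is read against vehicle-treated controls after compound exposure of the mec2-1 yeast strain, which is defective in DNA damage repair or cell cycle control.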
A short description of experiment [3]: NCI Yeast Anticancer Drug Screen. Data for the sgs1 mgt1 strain (AID 161).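 Note: 0% = growth of cultures given vehicle only.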 The conditions noted are these: S. cerevisiae sgs1 mgt1 strain, at 50.0 µM, stronger effect = higher value. The procedure, abridged: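 Compounds are added to genetically altered yeast, and growth is compared with cultures given vehicle alone to give percent inhibition.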
The nature of experiment [4]: NCI Yeast Anticancer Drug Screen. Data for the cln2 rad14 strain (AID 165).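 Note: 0% = growth equal to vehicle treated cultures.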 The conditions noted are these: S. cerevisiae cln2 rad14 strain, at 50.0 µM, stronger effect = higher value. Put shortly:
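Growth inhibition, relative to vehicle-treated controls, is the read-out. The test organism is a yeast strain with defined genetic alterations, cln2 rad14.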

The nature of experiment [5]: NCI Yeast Anticancer Drug Screen. Data for the bub3 strain (AID 167). The conditions noted are these: S. cerevisiae bub3 mutant strain, at 50.0 µM, stronger effect = higher value. The procedure, abridged: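 Readout: yeast growth inhibition, expressed relative to vehicle-only wells. The test organism is a mutant strain from a panel with lesions in DNA repair or checkpoint genes.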

Experiment [6] in a line: NCI Yeast Anticancer Drug Screen. Data for the mlh1 rad18 strain (AID 175). The conditions noted are these: S. cerevisiae mlh1 rad18 strain growth inhibition; at 50.0 µM; stronger effect = higher value. The procedure, abridged:
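Cells of a genetically altered yeast strain, deficient in DNA damage repair, were treated with compound. Their growth was then compared with that of vehicle-treated cultures to give inhibition.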

Take `COCn1ccnc1C(=O)c1ccccc1`: the growth inhibition in experiment [1] was -11.4%; in experiment [2], -13.8%; in experiment [3], -9.65%; in experiment [4], -27.1%; in experiment [5], -7.25%; in experiment [6], -5.15%.
`CCCCCCCCCCCCCCCCSc1ccc(Br)cc1`: the growth inhibition in experiment [1] is 45%; in experiment [2], 7%; in experiment [3], 23.9%; in experiment [4] it was 1.8%; in experiment [5], 2.2%; in experiment [6] it was 21%.
Turning to `Oc1c(Cl)c(Cl)c(O)c2ccccc12`, the growth inhibition was -3.7% in experiment [1]; -0.95% in experiment [2]; 7.15% in experiment [3]; 44.2% in experiment [4]; 8.1% in experiment [5]; -52.9% in experiment [6].
As for `O=C(O)c1cccc(F)c1C(=O)c1ccc2ccccc2c1`, the growth inhibition in experiment [1] is -13.7%; in experiment [2] it was 4.15%; in experiment [3] it was -12.8%; in experiment [4] it was -15.2%; in experiment [5] it was -22.1%; in experiment [6], -9.7%.
In the case of `N#CSCc1c(Cl)c(Cl)c(CSC#N)c(Cl)c1Cl`, the growth inhibition in experiment [1] is -13.8%; in experiment [2], -7.15%; in experiment [3], 2.15%; in experiment [4], -18.9%; in experiment [5], 5.85%; in experiment [6], -12.4%.
With `c1ccc(C2=NN3CN(N2)c2ccccc2OCCCOc2ccccc23)cc1`, the growth inhibition in experiment [1] is -25.2%; in experiment [2], 2.05%; in experiment [3], -5.55%; in experiment [4], 12.8%; in experiment [5] it was 18.3%; in experiment [6] it was 6.25%.
For the compound `NNC(=S)N/N=C(\c1nc2ccc(Cl)cc2[nH]c1=O)C(O)c1cccc([N+](=O)[O-])c1` (stereo unspecified), the growth inhibition in experiment [1] was 48.6%; in experiment [2], 27.6%; in experiment [3], 12%; in experiment [4], -17.1%; in experiment [5], 27.4%; in experiment [6], -8.4%.
`CCCCN(CCCC)CCC(O)c1cc(C(F)(F)F)nc2c(C(F)(F)F)cccc12` (stereo unspecified): the growth inhibition in experiment [1] is -0.6%; in experiment [2], 25.7%; in experiment [3], 0.45%; in experiment [4] it was 49.2%; in experiment [5], 13.3%; in experiment [6] it was 41.1%.
As for `O=C(c1cc(O)c(O)c(O)c1)c1ccc(O)c(O)c1O`, the growth inhibition in experiment [1] was 12.9%; in experiment [2] it was 5.95%; in experiment [3], 11.3%; in experiment [4], 5.2%; in experiment [5], 14.1%; in experiment [6], 32.8%.
Turning to `CSC(SC)[P+](c1ccccc1)(c1ccccc1)c1ccccc1`, the growth inhibition in experiment [1] is 94.1% (active); in experiment [2] it was 93.9% (active); in experiment [3], 90.7% (active); in experiment [4] it was 93.5% (active); in experiment [5], 91.2% (active); in experiment [6], 93.5% (active).
On to `COc1ccc(N2C(=O)c3c(c4[nH]c5ccccc5c4c4ccc(C(C)(C)C)cc34)C2=O)cc1`, for which the growth inhibition in experiment [1] is 5.5%; in experiment [2], -1.2%; in experiment [3], 22.6%; in experiment [4], 19.6%; in experiment [5], -10.3%; in experiment [6], -2.2%.
As for `O=[N+]([O-])c1cccc(C2OCC3(CO2)COC(c2cccc([N+](=O)[O-])c2)OC3)c1` (stereo unspecified), the growth inhibition in experiment [1] is 2.95%; in experiment [2], -21.8%; in experiment [3], 6.5%; in experiment [4], 10.2%; in experiment [5], -3.1%; in experiment [6], 10.8%.
In the case of `O=c1oc2ccccc2c(O)c1C(c1ccc2c(c1)OCO2)N1CCOCC1` (stereo unspecified), the growth inhibition in experiment [1] was 23.2%; in experiment [2], 25.2%; in experiment [3], 8.5%; in experiment [4], 25.7%; in experiment [5] it was 1.8%; in experiment [6] it was 19.1%.
`COC(=O)c1cncc(C(=O)OC)c1`: the growth inhibition is -3.9% in experiment [1]; -12% in experiment [2]; 2.75% in experiment [3]; -2.35% in experiment [4]; 1.95% in experiment [5]; 12.8% in experiment [6].
`Cc1ccc2c(c1)[n+]([O-])c1c3ccccc3[nH]c1[n+]2[O-]`: the growth inhibition in experiment [1] is 63.2%; in experiment [2] it was 23%; in experiment [3], 22.9%; in experiment [4], 25.7%; in experiment [5], 15.2%; in experiment [6] it was 26.4%.
For the compound `NCc1ccc(C(=O)O)cc1`, the growth inhibition in experiment [1] was -30.2%; in experiment [2], -8.9%; in experiment [3] it was -28%; in experiment [4], -68.7%; in experiment [5], -13%; in experiment [6], -14.6%.
`Cc1c2ccccc2cc2c1ccc1c(Br)cccc12`: the growth inhibition in experiment [1] is 10.1%; in experiment [2] it was -3.45%; in experiment [3], 21.3%; in experiment [4] it was 25.8%; in experiment [5], 12.1%; in experiment [6] it was 5.8%.
As to `CC(=O)Nc1ccc(-c2nnc(SCC(=O)Nc3ccccc3)o2)cc1`, the growth inhibition is 2.3% in experiment [1]; 6.8% in experiment [2]; -4.95% in experiment [3]; -1.8% in experiment [4]; -14.6% in experiment [5]; -8.55% in experiment [6].
Turning to `CC(=O)OC1CCC2(C)C(=CCC3C2CCC2(C)C3CCC23SCCS3)C1` (stereo unspecified), the growth inhibition in experiment [1] is 24%; in experiment [2] it was -3%; in experiment [3] it was 4.25%; in experiment [4] it was -60.1%; in experiment [5] it was -2.9%; in experiment [6], 9.6%.
For `c1ccc(C(c2ccccc2)c2ccccc2)cc1`, the growth inhibition in experiment [1] is -20.6%; in experiment [2] it was -20.4%; in experiment [3] it was -16.1%; in experiment [4], -10.3%; in experiment [5], -8.7%; in experiment [6], -23.6%.
For the compound `OC1COc2c3ccccc3nn2C1` (stereo unspecified), the growth inhibition in experiment [1] is -1.35%; in experiment [2], 2.85%; in experiment [3], 21.7%; in experiment [4], 14.5%; in experiment [5], 7.8%; in experiment [6] it was 30.1%.
